Measurements from PubChem BioAssay (NCATS).
Calls of active or inactive are those of the source. Calls follow the shape of the dose curve; as a rule, active = well fitted curve in the direction sought with a large enough effect; inconclusive = small, poorly fitted or top-dose-only effect, or another doubt; inactive = no such curve, though single readings can be large or run the other way.

Test: qHTS for ATAD5 Agonist screened against the NCATS CANVASS Library (AID 1347367);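 also: luciferase reporter driven by ATAD5 which rises upon DNA damage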
Settings: HEK293T ATAD5-luciferase reporter, luminescence, 16 h; series mostly up to 46.1 µM
Outline: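 Luciferase reporter under ATAD5 control, stably integrated in HEK293T cells (2000/well). Compounds (11 points) incubated 16 h at 37C; viability read first by CellTiter-Fluor, then luminescence reporting ATAD5 activation. MMS positive control.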

Potency, inactive:
CC(=O)N[C@H](C)c1nc(/C=C/C=C/C(=O)CC2CC(=O)CC[C@]2(C)O)cs1 (stereo partly specified)
CN1C(=O)C(=O)N2C(=C[C@]3(c4c[nH]c5ccccc45)c4ccccc4N[C@H]23)C1=O
CN1CC[C@]23c4ccccc4N[C@H]1[C@]21CCN(C)[C@H]3Nc2ccccc21
C/C=C1/C2=CCCN3C(=O)O[C@H]([C@H]1O)[C@H]23
O=C1CC(c2ccc(O)cc2)Oc2ccccc21 (stereo unspecified)
COc1c(O)cc(O)c2c(=O)cc(-c3ccccc3)oc12
COC1C(C)OC(OCC23C[C@@H]4[C@H](C)CC[C@H]4C4(C=O)CC2C=C(C(C)C)C34C(=O)O)[C@@H](O)[C@H]1O (stereo partly specified)
CN1CC[C@@]2([C@@]34CCN(C)[C@@H]3Nc3ccccc34)c3ccccc3N[C@@H]12
COc1ccc(-c2oc3cc(OC)cc(OC)c3c(=O)c2O)cc1
Cc1cc(O)cc2c1C(=O)c1c(O)cc(O)cc1C2=O
C=C(Cl)[C@](Cl)(CBr)CC[C@@H](Br)C(C)(C)Cl
C=C(C)C(=O)O[C@H]1C[C@@]2(C)OC(=CC2=O)/C(C)=C\[C@H]2OC(=O)C(=C)[C@H]12
C=C[C@]1(C)CC[C@@H]([C@H](C)C(=O)CC=C(C)C)O1
CC[C@@H]1C[C@@]2(CC)OC(=O)[C@@]3(CC)[C@H](CC)[C@@H]1[C@@H]23
[C-]#[N+][C@@]12C(=O)[C@@H]3[C@@H](O[C@@]4(C(=O)N(C)c5cccc1c54)C3(C)C)C(=O)[C@@]2(C)C=C
COC(=O)c1cccc2oc(-c3cccc4oc(-c5c(C)cccc5O)nc34)nc12
C[C@@]12CCC[C@@](C)(C(=O)OP(=O)(O)OC[C@H]3O[C@@H](n4cnc5c(N)ncnc54)[C@H](O)[C@@H]3O)[C@H]1C[C@@H](O)[C@@]13C[C@@H](CC[C@@H]21)[C@](C)(O)C3
CCC(C)=C1OC(=O)[C@H](C)[C@H](O)[C@H](Cc2cccnc2)NC(=O)C(NC(=O)c2ncccc2O)C(C)OC1=O (stereo partly specified)
C[C@@]12CCC[C@@](C)(C(=O)O)[C@H]1CC[C@@]13C[C@@H](CC[C@H]12)[C@](C)(O)C3
O=C1OC(CCO)c2cccc(O)c21 (stereo unspecified)
C=C1C[C@]23C=CC(=O)[C@@](C)(CCCC(C)C(=O)N[C@@H](CO)C(=O)O)[C@@H]2C[C@@H]1CC3 (stereo partly specified)
COc1cc2ccc(=O)oc2c(O)c1O[C@@H]1O[C@H](CO)[C@@H](O)[C@H](O)[C@H]1O
C/C(=C\[C@@H](C)CC/C=C/CC/C=C/C(=O)O)[C@@H](O)[C@H](C)C(=O)CCCC1CC(=O)NC(=O)C1
CO[C@@H](C[C@@H](C)[C@@H](O)/C=C/C=C/CNC(=O)C(C)(C)[C@H](O)\C(C)=C/C=C\C=C\Cc1cnco1)[C@]1(O)[C@@H](C)C(=O)N(C)[C@@]12COC2=O
O=C1CC(c2ccc(O)cc2)Oc2cc(O)cc(O)c21 (stereo unspecified)
O=C1CC(c2ccc(O)cc2)Oc2cc(O)ccc21 (stereo unspecified)
CN1CC[C@@]23c4ccccc4N[C@@H]1[C@@]21CCN(C)[C@@H]3Nc2ccccc21
C[C@@]12CCC[C@@](C)(C(=O)O)[C@H]1C[C@@H](O)[C@@]13C[C@@H](CC[C@@H]21)[C@](C)(O)C3
O=Cc1ccc2n1C[C@]1(OC2)O[C@H](CO)[C@@H](O)[C@@H]1O
C=C[C@@]1(C)CC[C@@H]([C@H](C)C(C)=O)O1
C/C=C(/CO)C(=O)O[C@@H]1[C@H](O)[C@@H](C(=O)OC)O[C@@H]2C[C@H]3OC(n4cnc5c(N)ncnc54)[C@H](OC)[C@H]3O[C@@]12O (stereo partly specified)
C/C=C/[C@H]1[C@H]2C(=O)c3c(O)c(C)c(O)c(C)c3[C@]1(C(=O)O)C(=O)C=C2C
C[C@@]12C[C@@H](C[C@@H]3C(=O)O[C@@H](c4ccoc4)[C@H](OC(=O)c4ccccc4)[C@@H]31)OC2=O
C=C1CCC2C(C)(C(=O)O)CCC(CC/C(C)=C/C(=O)NC(CCC(N)=O)C(=O)O)[C@@]2(C)C1 (stereo partly specified)
C=C1[C@@]2(C)CC3C4(C)CCC(O)C(C)(C)C4CCC3(C)[C@]1(C(=O)OC)C(=O)C(C)(O)C2=O (stereo partly specified)
CC(C)=CCC[C@]1(C)[C@H]2CC(=O)[C@@]3(CO3)[C@@H]1C2
